# In PubChem BioAssay:
# Where “and” joins values, the source holds several entries; their conditions need not be identical. Equal entries are not always repeated. Records with an inconclusive call do not appear. For part of these data: Potency and affinity values are given separately. Calls of active or inactive are those of the source. Unless noted, no rule for the calls is given here.
# Tests used:
# [1] = restoration of touch response, mutant HTT neurons – whole organism, C. elegans mechanosensory neurons, N-terminal huntingtin (AID 1599); conditions: C. elegans polyQ-huntingtin mechanosensory neurons, stronger effect = higher value
# [2] = GFP-Q80 aggregate reduction, neuronal-like cells, cell-based, NGF-treated PC12, GFPQ80 (AID 1614); conditions: PC12 NGF-treated GFP-polyQ80 inclusion reduction;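 also: lower means fewer inclusions and 0 means no inclusions at all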
# [3] = 75Q-TubH aggregate inhibition, S. cerevisiae, yeast (AID 1616); conditions: S. cerevisiae 75Q-TubH polyglutamine aggregation suppression; stronger effect = higher value
# [4] = compounds altering viability of human ES cells (AID 493140); conditions: human embryonic stem cell survival screen; stronger effect = higher value;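 also: cells exposed to compounds for four days before counting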
# [5] = tested on: Hepatitis C virus NS3 helicase; experiment: blockers of NS3h binding to ssDNA – biochemical, fluorescence polarization, LOPAC1280 library, primary screen (AID 687035; in the data active = inhibition above about 37%); conditions: Purified HCV NS3 helicase, Cy5-dT15 ssDNA binding fluorescence polarization; stronger effect = higher value; concentration not given here
# [6] = compounds altering Cy5-DNA-NS3h complex signal – biochemical, LOPAC1280, artefact control for HCV NS3 helicase inhibitor project (AID 687037); conditions: Cy5-DNA-NS3h complex fluorescence interference counterscreen
# [7] = viability loss in pontine glioma line – cell-based, SU-DIPG-XVII, MIPE5.0, CellTiter-Glo, qHTS, dose response (AID 1347060; cut-off not given, nearly all actives have AC50 up to about 26 µM;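 as to AC50: cells exposed to compound for 48 hours before viability readout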); conditions: CellTiter-Glo ATP luminescence
# [8] = viability loss in pontine glioma line – cell-based, JHH-DIPG-1, MIPE4.0, CellTiter-Glo, qHTS, dose response (AID 1347062; cut-off not given, nearly all actives have AC50 up to about 27 µM;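 as to AC50: cells exposed to compound for two days before readout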); conditions: JHH-DIPG-1 viability, CellTiter-Glo ATP luminescence
# [9] = growth inhibition of DIPG cells – cell-based, MIPE4.0 library, CellTiter-Glo luminescence, qHTS (AID 1347066; cut-off not given, nearly all actives have AC50 up to about 30 µM;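 also: cells exposed to compound for 48 hours before readout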); conditions: SU-DIPG-VI viability, CellTiter-Glo ATP luminescence
# [10] = growth inhibition of DIPG cells – cell-based, MIPE5.0 library, qHTS (AID 1347068; cut-off not given, nearly all actives have IC50 up to about 30 µM); conditions: SU-DIPG-XXV viability
# [11] = blockers of cellular phospholipid synthesis – cell-based, LOPAC library, screen 4, primary screen (AID 1347384); conditions: animal cells, phospholipid biosynthesis inhibition screen; at 10 µM
# [12] = viability loss in pontine glioma line – cell-based, SU-DIPG-IV, MIPE4.0, CellTiter-Glo, qHTS, dose response (AID 1347063; cut-off not given, nearly all actives have AC50 up to about 30 µM;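 also: compound exposure lasted 48 hours before the viability readout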); conditions: CellTiter-Glo ATP luminescence
# [13] = JHH-DIPG-1 glioma cell viability, MIPE5.0 library, CellTiter-Glo luminescence, qHTS (AID 1347067; cut-off not given, nearly all actives have AC50 up to about 26 µM;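 also: cells exposed to compound for 48 hours before readout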); conditions: JHH-DIPG-1 glioma viability, CellTiter-Glo ATP luminescence
# [14] = viability loss in pontine glioma line – cell-based, SU-DIPG-XXV, MIPE5.0, CellTiter-Glo, qHTS, dose response (AID 1347065; cut-off not given, nearly all actives have AC50 up to about 26 µM;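 also: cells exposed to compound for 48 hours before ATP readout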); conditions: CellTiter-Glo ATP luminescence
# [15] = growth inhibition, single agents and combos, LFS_MB_1R, cell-based, cisplatin or BGB combos, synergistic combos for chromothripsis tumors (AID 1671452; in the data active = inhibition above about 80%;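 also: cells exposed for 96 hours before readout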); conditions: LFS_MB_1R medulloblastoma cells, stronger effect = higher value
# [16] = growth inhibition, MDA-MB-436, cell-based, BGB or cisplatin combos, synergistic combos for chromothripsis tumors (AID 1671458); conditions: MDA-MB-436 breast carcinoma growth inhibition, drug combinations, stronger effect = higher value;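 also: cells exposed for 96 hours; 0% = vehicle DMSO and 100% = killing by high DMSO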
# [17] = BT084 cell growth, single and combined drugs, ICGC_MB145, cisplatin and BGB IC40 combos (AID 1671461; in the data active = inhibition above about 80%;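 also: cells exposed to drugs for 96 hours; 0% = vehicle DMSO and 100% = high DMSO full killing control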); conditions: BT084 medulloblastoma cells, drug combinations, stronger effect = higher value
# [18] = RCMB18 cell growth, single agent and combined, cisplatin and BGB IC40 combos (AID 1671462; in the data active = inhibition above about 80%;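 also: cells exposed to compound for four days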); conditions: RCMB18 medulloblastoma cells, stronger effect = higher value
# [19] = CRL1545 cell growth, single agent and combined, cisplatin and BGB IC20 combos (AID 1671464; in the data active = inhibition above about 80%;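 also: cells exposed to compound for 96 hours before readout; 0% = vehicle DMSO and 100% = high DMSO killing control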); conditions: CRL1545 osteosarcoma cells, stronger effect = higher value
# [20] = viability loss in pontine glioma line – cell-based, SU-DIPG-XIII, MIPE4.0, CellTiter-Glo, qHTS, dose response (AID 1347061; cut-off not given, nearly all actives have AC50 up to about 37 µM;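 also: cells exposed to compound for 48 hours before readout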); conditions: CellTiter-Glo ATP luminescence
# [21] = measured here: combination with cisplatin, at 0.5 µM
compound,measurement,setting,value
CCCNCC(O)COc1ccccc1C(=O)CCc1ccccc1 (centres undefined),rescue above control,[1],2.07
same,inclusion score,[2],2
same,aggregation suppression score,[3],0.81
same,survival,[4],6.75 (inactive)
same,inhibition,[5],-1% (inactive)
same,fluorescence ratio (interference),[6],1 (inactive)
same,outcome,[7],inactive
same,outcome,[8],inactive
same,outcome,[9],inactive
same,outcome,[10],inactive
same,outcome,[11],inactive
O=C1C(CCS(=O)c2ccccc2)C(=O)N(c2ccccc2)N1c1ccccc1 (centres undefined),rescue above control,[1],-11.1
same,inclusion score,[2],1.5
same,aggregation suppression score,[3],0.341
same,survival,[4],40.2 (inactive)
NS(=O)(=O)c1cc(C2(O)NC(=O)c3ccccc32)ccc1Cl (centres undefined),rescue above control,[1],-4.25
same,inclusion score,[2],2
same,aggregation suppression score,[3],1.49
same,survival,[4],4.42 (inactive)
Cc1ccc(-c2cc(C(F)(F)F)nn2-c2ccc(S(N)(=O)=O)cc2)cc1,rescue above control,[1],17.2
same,aggregation suppression score,[3],0.638
same,outcome,[8],inactive
same,outcome,[12],inactive
same,AC50,[13],10.5 µM (active)
same,outcome,[10],inactive
same,outcome,[11],inactive
NS(=O)(=O)c1cc2c(cc1Cl)NC=NS2(=O)=O,rescue above control,[1],7.98
same,inclusion score,[2],2
same,aggregation suppression score,[3],1.42
same,survival,[4],13.6 (inactive)
same,inhibition,[5],-2% (inactive)
same,fluorescence ratio (interference),[6],0.9 (inactive)
same,outcome,[7],inactive
same,outcome,[8],inactive
same,outcome,[12],inactive
same,outcome,[14],inactive
same,outcome,[9],inactive
same,outcome,[13],inactive
same,outcome,[10],inactive
same,outcome,[11],inactive
CN1CCCC(n2nc(Cc3ccc(Cl)cc3)c3ccccc3c2=O)CC1 (centres undefined),AC50,[8],2.35 µM (active)
same,AC50,[12],6.62 µM (active)
O=S(=O)(O)CCS,rescue above control,[1],-8.48
same,inclusion score,[2],2
same,aggregation suppression score,[3],1.35
same,outcome,[7],inactive
same,outcome,[8],inactive
same,outcome,[12],inactive
same,outcome,[14],inactive
same,outcome,[9],inactive
same,outcome,[13],inactive
same,outcome,[10],inactive
CN[C@H]1CC[C@@H](c2ccc(Cl)c(Cl)c2)c2ccccc21,AC50,[13],16.6 µM (active)
CCn1cc(C(=O)O)c(=O)c2cc(F)c(N3CCN(C)CC3)cc21,outcome,[7],inactive
same,outcome,[8],inactive
same,outcome,[12],inactive
same,outcome,[9],inactive
same,outcome,[10],inactive
same,inhibition,[15]; at 0.5 µM,-35.2% (inactive) and -9.17% (inactive)
same,inhibition,"[15]; measured here: combination with BGB IC40, at 0.05 µM",-12.2% and -6.93%
same,inhibition,[15]; [21],-66.1% and -0.499%
same,inhibition,"[15]; measured here: combination with cisplatin, at 5 µM",-52.8% and 11.3%
same,inhibition,[16]; at 0.5 µM,-8.42% (inactive) and -1.21% (inactive)
same,inhibition,"[16]; measured here: BGB combination, at 0.5 µM",-5.87% and 9.12%
same,inhibition,"[16]; measured here: BGB combination, at 5 µM",-7.49% and 1.82%
same,inhibition,"[16]; measured here: cisplatin combination, at 0.5 µM",-16.3% and -4.65%
same,inhibition,"[16]; measured here: cisplatin combination, at 5 µM",-9.37% and -6.1%
same,inhibition,[17]; at 0.5 µM,-1.86% (inactive) and 3.84% (inactive)
same,inhibition,"[17]; cisplatin combination, at 0.5 µM",-11.9% and -2.51%
same,inhibition,"[17]; cisplatin combination, at 5 µM",-69% and 6.95%
same,inhibition,"[17]; measured here: BGB IC40 combination 0.05 uM, at 0.05 µM",-0.823% and 30.3%
same,inhibition,"[17]; single agent, at 5 µM",-6.24% and -12.7%
same,inhibition,[18]; at 0.5 µM,-15.3% (inactive) and 13.4% (inactive)
same,inhibition,"[18]; cisplatin combo, at 5 µM",-13.1% and 21.2%
same,inhibition,"[18]; measured here: BGB IC40 combination, at 0.05 µM",11.2% and 6.78%
same,inhibition,[18]; [21],-34.9% and 34.7%
same,inhibition,"[18]; single agent, at 5 µM",-30.4% and 4.8%
same,inhibition,[19]; at 0.5 µM,-40.9% (inactive) and -9.39% (inactive)
same,inhibition,"[19]; measured here: with BGB IC20 combination, at 0.5 µM",-21.3% and -8%
same,inhibition,"[19]; measured here: with cisplatin IC20 combination, at 0.5 µM",-50.7% and -12.6%
same,inhibition,"[19]; single agent, at 0.05 µM",3.45% and -1.09%
same,inhibition,"[19]; single agent, at 5 µM",-27.1% and 1.32%
CCc1cccc2c3c([nH]c12)C(CC)(CC(=O)O)OCC3 (centres undefined),rescue above control,[1],-7.42
same,inclusion score,[2],2
same,aggregation suppression score,[3],0.918
same,survival,[4],14.8 (inactive)
same,inhibition,[5],-3% (inactive)
same,fluorescence ratio (interference),[6],1 (inactive)
same,outcome,[20],inactive
same,outcome,[8],inactive
same,outcome,[12],inactive
same,outcome,[9],inactive
same,outcome,[11],inactive
CCc1nc(N)nc(N)c1-c1ccc(Cl)cc1,rescue above control,[1],26.6
same,aggregation suppression score,[3],0.999
same,survival,[4],16.9 (inactive)
same,AC50,[7],3.72 µM (active)
same,outcome,[20],inactive
same,outcome,[12],inactive
same,outcome,[9],inactive
same,outcome,[13],inactive
same,outcome,[10],inactive
CN(C)CCc1c[nH]c2ccc(C[C@H]3COC(=O)N3)cc12,outcome,[20],inactive
same,outcome,[8],inactive
same,outcome,[12],inactive
same,outcome,[9],inactive
CC(C)(C)NCC(O)COc1cccc2c1C[C@H](O)[C@H](O)C2 (some centres undefined),rescue above control,[1],-2.31
same,inclusion score,[2],2
same,aggregation suppression score,[3],1.12
same,survival,[4],5.83 (inactive)
Cc1onc(-c2c(Cl)cccc2Cl)c1C(=O)N[C@@H]1C(=O)N2[C@@H]1SC(C)(C)[C@@H]2C(=O)O,rescue above control,[1],8.15
same,inclusion score,[2],2
same,aggregation suppression score,[3],1.09
same,survival,[4],4 (inactive)
